The text below walks through data of PubChem BioAssay (NCATS).

Assay [1] deals with DNA repair nuclease/redox regulator APEX1 (Homo sapiens) (UniProt P27695). Put plainly: qHTS Validation Assay for Inhibitors of the Human Apurinic/apyrimidinic Endonuclease 1 (APE1) (AID 1705;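 also: TAMRA fluorescence gain over two minutes as APE1 cuts a quenched THF abasic duplex; series mostly up to about 57 µM; % is scaled to controls: 0 for no effect and ±100 for the full control effect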). The gist of the method:
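Fluorogenic double-stranded THF abasic-site substrate (5'-TAMRA/3'-BHQ-2), 50 nM final. Enzyme preincubated with compound 15 min at room temperature, then substrate added. Kinetic fluorescence (ex 525/em 598 nm) read three times at 60 s intervals; activity taken as third-minus-first read difference.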

The nature of assay [2]: Counterscreen for APE1 Inhibitors: Fluorescent Dye Displacement Validation Assay (AID 1707).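 Also: plate controls were ThO with dsDNA and no compound for no effect and ThO without dsDNA for full effect.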 The gist of the method: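 ThO 250 nM + dsDNA 50 nM (THF abasic site, 5'-TAMRA), Tris-HCl pH7.5/50mM NaCl/2 mM MgCl2/0.01% Tween-20; compounds pin-transferred; ex 480/em 540 nm endpoint. Neutral = no compound; no-DNA ThO wells = negative control.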
In general terms: A counterscreen serves to expose hits that act by an unwanted route or on another target.

The target in assay [3] is Endonuclease 4 (Escherichia coli (strain K12)) (UniProt P0A6C1). Put plainly: Counterscreen for APE1 Inhibitors: qHTS Validation Assay for Inhibitors of Endonuclease IV (AID 1708). Also: % is scaled to controls: 0 for no effect and ±100 for the full control effect. The gist of the method: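 Concentration-response counterscreen run identically to the APE1 assay: 15 min room-temperature preincubation of 2 nM enzyme with compound, reaction started with 50 nM quenched abasic DNA, progress taken from kinetic fluorescence.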

A short description of assay [4]: qHTS for differential inhibitors of proliferation of Plasmodium falciparum line 7G8 (AID 1815).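 Also: potency is read from the fitted curve at half-maximal effect; parasite growth measured after three days of incubation.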 A general note: Quantitative high-throughput screening tests each substance at several concentrations.
Assay [5] can be described thus: qHTS for differential inhibitors of proliferation of Plasmodium falciparum line GB4 (AID 1816).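 Also: potency is read from the fitted curve at half-maximal effect; parasite growth measured after 72 h incubation.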 As to conditions: Potency: Plasmodium falciparum GB4 proliferation inhibition.
Assay [6] is described as follows: qHTS for differential inhibitors of proliferation of Plasmodium falciparum line 3D7 (AID 1876). Also: potency is read from the fitted curve at half-maximal effect.
Assay [7] is described as follows: qHTS for differential inhibitors of proliferation of Plasmodium falciparum line D10 (AID 1877).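 Also: potency is read from the fitted curve at half-maximal effect; parasites grown with compound for 72 h before DNA staining.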
Assay [8] in a line: qHTS for differential inhibitors of proliferation of Plasmodium falciparum line Dd2 (AID 1882). Also: potency is read from the fitted curve at half-maximal effect; nearly all actives have a fitted effect of over 65% in size. The note with it: Potency: Plasmodium falciparum Dd2 proliferation inhibition. The gist of the method: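 Dd2-infected erythrocytes (0.3% parasitemia, 2.5% hematocrit final) incubated with compound 72 h at 37 C, 5% CO2; lysed with saponin/Triton buffer containing SYBR Green I, incubated overnight in the dark, then read by fluorescence (485/535 nm). Normalized to 0.29 uM artemisinin and DMSO.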

Assay [9] in a line: qHTS for differential inhibitors of proliferation of Plasmodium falciparum line W2 (AID 1883).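 Also: potency is read from the fitted curve at half-maximal effect; parasites grown with compound for 72 h before lysis and staining.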 The note with it: Potency: Plasmodium falciparum W2 proliferation inhibition.
A short description of assay [10]: qHTS for differential inhibitors of proliferation of Plasmodium falciparum line HB3 (AID 1886).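 Also: potency is read from the fitted curve at half-maximal effect; parasites grown with compound for 72 h before SYBR Green readout.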 As to conditions: Potency: Plasmodium falciparum HB3 proliferation inhibition.
In assay [11] the target is Ferritin light chain (Equus caballus) (UniProt P02791). Nature of the assay: qHTS Validation Assay for Identification of Novel General Anesthetics (AID 2323). Also: series mostly up to about 77 µM; % is scaled to controls: 0 for no effect and ±100 for the full control effect. The gist of the method:
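Horse-spleen apoferritin (10 uM) in PBS with 50% saturated 1-aminoanthracene; compounds pin-transferred, 10 min at room temperature. Fluorescence read at 380/535 nm, normalized to free 1-AMA and 1-AMA/apoferritin values; four-parameter Hill fit.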

In assay [12] the target is ATP-dependent DNA helicase Q1 (Homo sapiens) (UniProt P46063). Nature of the assay: qHTS Validation Assay for Inhibitors of RecQ-Like Dna Helicase 1 (RECQ1) (AID 2353).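 Also: plate controls were DMSO vehicle for no effect and enzyme-free control for full effect.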 The procedure, abridged: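 50 nM RECQ1T1 preincubated 15 min with compound in Tris pH 8.0 buffer with MgCl2, DTT, Tween-20 and 2.5 ug/ml poly(dI-dC); started with 200 nM TAMRA/BHQ-2 forked duplex and 2 mM ATP. Unwinding read as fluorescence (525/598 nm), two reads 2 h apart.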

The target of assay [13] is RecQ-like DNA helicase BLM (Homo sapiens) (UniProt P54132). Nature of the assay: qHTS Validation Assay for Inhibitors of Bloom's syndrome helicase (BLM) (AID 2364).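 Also: plate controls were DMSO vehicle for no effect and enzyme-free control for full effect.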 The procedure, abridged:
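BLM 50 nM in 25 mM Tris-HCl pH 8.0, 5 mM NaCl, 2 mM MgCl2, 1 mM DTT, 0.01% Tween-20, 2.5 ug/ml poly(dI-dC); 15 min cpd preinc, RT. Start: 200 nM forked DNA + 2 mM ATP (final). TAMRA read, 2 reads 2 h apart.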

Assay [14] is described as follows: Quantitative high throughput screen for delayed death inhibitors of the malarial parasite plastid, 96 hour incubation (AID 488745). Also: series mostly up to about 29 µM; % is scaled to controls: 0 for no effect and ±100 for the full control effect; nearly all actives have a fitted effect of over 70% in size. The gist of the method: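 Luciferase-expressing P. falciparum in erythrocytes (2% hematocrit, 0.1% parasitemia) incubated with compound for 96 h at 37 C, 5% CO2, in RPMI 1640 with 0.5% Albumax. Growth inhibition read as decreased luminescence.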

Assay [15] has as its target M-phase phosphoprotein 8 (Homo sapiens) (UniProt Q99549). Put plainly: qHTS Validation Assay for Inhibitors for MPP8 Chromodomain Interactions with Methylated Histone Tails (AID 488949). Also: potency is read from the fitted curve at half-maximal effect; nearly all actives have a fitted effect of over 55% in size. The procedure, abridged:
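MPP8 (50 nM) was pre-bound to 50 nM biotinylated H3(1-18)K9me3 peptide in PBS pH 7.4 with 0.01% Tween-20. Compounds were then added for 30 min at room temperature, and complex disruption was read by AlphaScreen with streptavidin donor and nickel-chelate acceptor beads.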

The target of assay [16] is Transient receptor potential cation channel subfamily V member 1 (Homo sapiens) (UniProt Q8NER1). Put plainly: HTS Assay for Compounds that Act as Enhancers of the Vanilloid Receptor 1 (AID 488979). Also: 0% is about no effect. The procedure, abridged:
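TRPV1-expressing cells loaded with Fluo-8 calcium dye; compounds added and calcium influx read kinetically for 3 min (agonist phase), then capsaicin at EC20 added and read 2 min more for enhancement. Fluorescence ex 480/em 520 nm.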

Assay [17] addresses Thyrotropin receptor (Homo sapiens) (UniProt P16473). Nature of the assay: qHTS Assay for Antagonists of the Thyroid Stimulating Hormone Receptor (AID 488980). Also: series mostly up to about 58 µM; 0% is about no effect. The procedure, abridged: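 TSHR-transfected HEK293 cells (2000/well) in HEPES-buffered HBSS with 70 uM RO 20-1724 were stimulated with 4 nM TSH (EC80, final) in the presence of compound. cAMP was measured by HTRF competition after lysis and 30 min at RT.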

In assay [18] the target is Thyrotropin-releasing hormone receptor (Homo sapiens) (UniProt P34981). Nature of the assay: qHTS for Small Molecule Agonists and Allosteric Enhancers of Human TRH Receptor: Validation Screen for Agonists (AID 493127;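 active = calcium activation more than 3 SD above the typical response in the agonist read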; also: 0% is about no effect). The note with it: TRH receptor agonist cell assay; at 2 µM; hits give high values. The procedure, abridged: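 TRHR cells loaded with fluo-8 calcium dye; FDSS kinetic fluorescence (Ex 480/Em 530) read at 1 s/cycle after 23 nL compound addition. Agonist-mode calcium response recorded before the 10 nM TRH (EC20) addition.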

Assay [19] addresses Galactokinase (Homo sapiens) (UniProt P51570). Put plainly: qHTS Validation Assay for Inhibitors of Human Galactokinase (GALK) (AID 493189). Also: 0% is about no effect. The procedure, abridged:
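GALK (5 nM) with 35 uM ATP and 100 uM galactose in HEPES pH 8.0 with MgCl2, NaCl, DTT and BSA. Reaction ran 1 h at room temperature. Residual ATP read by Kinase-Glo Plus luminescence.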

The nature of assay [20]: Validation screen for small molecules that induce DNA re-replication in SW480 colon adenocarcinoma cells (AID 504364). Also: 0% is about no effect. The gist of the method:
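SW480 cells (250/well) exposed 48 h at 37 C, 5% CO2, then Hoechst-stained 40 min. Nuclear DNA content imaged by fluorescence scanning (405 nm excitation, 500-530 nm emission); re-replication scored as increased nuclei with elevated intensity.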

The nature of assay [21]: Confirmatory qHTS for small molecule stabilizers of the endoplasmic reticulum resident proteome: Secreted ER Calcium Modulated Protein (SERCaMP) assay (AID 1508628). Also: potency is read from the fitted curve at half-maximal effect; nearly all actives have a fitted effect of over 40% in size. The gist of the method:
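SH-SY5Y cells stably expressing GLuc-SERCaMP, treated 16 h with compound (primary 1.53, 7.67, 38.3 uM; confirmation 11 concentrations, up to 76.6 uM), then 100 nM thapsigargin for 4 h. Secreted Gaussia luciferase in medium read by coelenterazine luminescence.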

The nature of assay [22]: Primary qHTS for small molecule stabilizers of the endoplasmic reticulum resident proteome: Secreted ER Calcium Modulated Protein (SERCaMP) assay (AID 1508630). Also: % is scaled to controls: 0 for no effect and ±100 for the full control effect. The procedure, abridged: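 GLuc-SERCaMP-expressing SH-SY5Y cells, pretreated 16 h with compound, are challenged with thapsigargin to empty ER calcium stores; after 4 h, coelenterazine is added directly to the medium and luminescence is imaged.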

A number with no mark means an inactive call. Records with an inconclusive call do not appear. Calls of active or inactive are those of the source. Unless noted, calls follow the shape of the dose curve; as a rule, active = well fitted curve in the direction sought with a large enough effect; inconclusive = small, poorly fitted or top-dose-only effect, or another doubt; inactive = no such curve, though single readings can be large; an effect the other way counts as inactive or inconclusive.

Galactokinase (Homo sapiens), sequence (P51570 whole entry, looked up): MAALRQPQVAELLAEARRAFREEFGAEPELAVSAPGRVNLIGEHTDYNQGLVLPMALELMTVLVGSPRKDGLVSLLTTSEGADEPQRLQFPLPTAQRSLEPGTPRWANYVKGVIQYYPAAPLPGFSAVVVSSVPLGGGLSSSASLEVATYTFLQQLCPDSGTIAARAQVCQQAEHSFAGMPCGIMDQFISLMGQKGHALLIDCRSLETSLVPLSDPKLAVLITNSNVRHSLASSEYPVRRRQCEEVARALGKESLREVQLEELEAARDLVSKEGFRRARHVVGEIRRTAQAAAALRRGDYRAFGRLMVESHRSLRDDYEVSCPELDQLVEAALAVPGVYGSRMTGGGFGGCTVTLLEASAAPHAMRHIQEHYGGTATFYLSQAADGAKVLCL
Thyrotropin receptor (Homo sapiens), sequence (P16473 whole entry, looked up): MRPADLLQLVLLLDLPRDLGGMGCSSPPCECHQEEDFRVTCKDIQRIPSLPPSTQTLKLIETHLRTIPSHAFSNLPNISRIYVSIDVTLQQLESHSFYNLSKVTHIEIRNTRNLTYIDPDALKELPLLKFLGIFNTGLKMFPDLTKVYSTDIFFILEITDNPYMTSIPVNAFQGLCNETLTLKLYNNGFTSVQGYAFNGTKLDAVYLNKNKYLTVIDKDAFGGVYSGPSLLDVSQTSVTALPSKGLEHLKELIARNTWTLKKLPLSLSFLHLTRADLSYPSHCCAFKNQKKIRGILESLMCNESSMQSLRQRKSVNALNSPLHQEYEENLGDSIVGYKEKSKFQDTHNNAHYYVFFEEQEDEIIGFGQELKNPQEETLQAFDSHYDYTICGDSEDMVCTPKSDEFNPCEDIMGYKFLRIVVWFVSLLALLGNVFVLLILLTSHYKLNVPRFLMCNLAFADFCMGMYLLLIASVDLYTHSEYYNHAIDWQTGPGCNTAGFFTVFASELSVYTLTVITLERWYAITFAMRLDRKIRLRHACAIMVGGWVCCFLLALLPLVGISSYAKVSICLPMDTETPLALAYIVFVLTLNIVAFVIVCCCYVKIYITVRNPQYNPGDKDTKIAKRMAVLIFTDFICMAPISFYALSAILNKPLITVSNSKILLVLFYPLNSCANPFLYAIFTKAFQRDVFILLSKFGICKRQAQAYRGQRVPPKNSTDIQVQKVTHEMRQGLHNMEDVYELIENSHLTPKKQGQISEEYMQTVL
Thyrotropin-releasing hormone receptor (Homo sapiens), sequence (P34981 whole entry, looked up): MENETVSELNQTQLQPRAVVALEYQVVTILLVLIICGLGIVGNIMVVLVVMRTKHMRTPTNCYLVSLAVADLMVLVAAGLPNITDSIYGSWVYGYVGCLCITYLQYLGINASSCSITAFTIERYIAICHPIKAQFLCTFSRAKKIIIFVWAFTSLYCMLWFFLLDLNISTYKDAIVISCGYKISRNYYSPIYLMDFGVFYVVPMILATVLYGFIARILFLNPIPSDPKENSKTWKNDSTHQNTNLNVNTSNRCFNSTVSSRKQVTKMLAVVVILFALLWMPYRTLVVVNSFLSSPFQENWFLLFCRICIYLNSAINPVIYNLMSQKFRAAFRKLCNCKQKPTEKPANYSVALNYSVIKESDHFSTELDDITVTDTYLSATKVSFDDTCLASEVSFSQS
Ferritin light chain (Equus caballus), sequence (P02791 2-175 limits assumed): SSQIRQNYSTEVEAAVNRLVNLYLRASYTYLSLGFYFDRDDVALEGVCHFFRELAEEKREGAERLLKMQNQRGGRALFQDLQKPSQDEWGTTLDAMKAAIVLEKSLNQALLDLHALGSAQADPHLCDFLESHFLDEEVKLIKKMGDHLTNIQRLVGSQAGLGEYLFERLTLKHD
Transient receptor potential cation channel subfamily V member 1 (Homo sapiens), sequence (Q8NER1 whole entry, looked up): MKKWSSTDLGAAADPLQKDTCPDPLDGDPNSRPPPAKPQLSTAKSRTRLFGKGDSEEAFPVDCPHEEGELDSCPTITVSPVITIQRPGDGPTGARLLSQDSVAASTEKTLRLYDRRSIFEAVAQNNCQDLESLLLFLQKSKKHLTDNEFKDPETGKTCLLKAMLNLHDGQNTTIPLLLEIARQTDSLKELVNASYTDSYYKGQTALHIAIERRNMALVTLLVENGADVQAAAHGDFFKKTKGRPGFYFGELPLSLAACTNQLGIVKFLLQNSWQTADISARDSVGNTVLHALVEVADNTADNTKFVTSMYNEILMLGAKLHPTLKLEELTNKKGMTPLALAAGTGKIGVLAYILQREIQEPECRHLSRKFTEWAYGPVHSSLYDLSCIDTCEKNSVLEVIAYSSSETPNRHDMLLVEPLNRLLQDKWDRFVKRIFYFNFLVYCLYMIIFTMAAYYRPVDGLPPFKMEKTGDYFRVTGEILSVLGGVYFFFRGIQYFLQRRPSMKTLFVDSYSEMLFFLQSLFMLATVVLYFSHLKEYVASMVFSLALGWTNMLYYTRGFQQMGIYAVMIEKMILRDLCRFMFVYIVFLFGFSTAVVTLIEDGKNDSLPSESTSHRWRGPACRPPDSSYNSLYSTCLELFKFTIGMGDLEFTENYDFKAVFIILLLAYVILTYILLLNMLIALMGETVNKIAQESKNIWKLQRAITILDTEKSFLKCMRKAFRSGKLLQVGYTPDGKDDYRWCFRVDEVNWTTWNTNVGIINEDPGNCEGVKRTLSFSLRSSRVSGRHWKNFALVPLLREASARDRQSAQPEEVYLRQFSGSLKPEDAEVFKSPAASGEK
DNA repair nuclease/redox regulator APEX1 (Homo sapiens), sequence (P27695 whole entry, looked up): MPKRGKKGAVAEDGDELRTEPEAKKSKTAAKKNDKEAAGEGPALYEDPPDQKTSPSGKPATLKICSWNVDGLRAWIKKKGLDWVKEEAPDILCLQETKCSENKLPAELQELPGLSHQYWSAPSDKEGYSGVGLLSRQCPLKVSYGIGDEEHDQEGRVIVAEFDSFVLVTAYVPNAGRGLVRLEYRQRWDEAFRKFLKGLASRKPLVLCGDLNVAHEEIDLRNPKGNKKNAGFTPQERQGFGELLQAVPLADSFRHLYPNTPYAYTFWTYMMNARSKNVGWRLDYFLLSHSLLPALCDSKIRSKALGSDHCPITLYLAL
M-phase phosphoprotein 8 (Homo sapiens), sequence (Q99549 whole entry, looked up): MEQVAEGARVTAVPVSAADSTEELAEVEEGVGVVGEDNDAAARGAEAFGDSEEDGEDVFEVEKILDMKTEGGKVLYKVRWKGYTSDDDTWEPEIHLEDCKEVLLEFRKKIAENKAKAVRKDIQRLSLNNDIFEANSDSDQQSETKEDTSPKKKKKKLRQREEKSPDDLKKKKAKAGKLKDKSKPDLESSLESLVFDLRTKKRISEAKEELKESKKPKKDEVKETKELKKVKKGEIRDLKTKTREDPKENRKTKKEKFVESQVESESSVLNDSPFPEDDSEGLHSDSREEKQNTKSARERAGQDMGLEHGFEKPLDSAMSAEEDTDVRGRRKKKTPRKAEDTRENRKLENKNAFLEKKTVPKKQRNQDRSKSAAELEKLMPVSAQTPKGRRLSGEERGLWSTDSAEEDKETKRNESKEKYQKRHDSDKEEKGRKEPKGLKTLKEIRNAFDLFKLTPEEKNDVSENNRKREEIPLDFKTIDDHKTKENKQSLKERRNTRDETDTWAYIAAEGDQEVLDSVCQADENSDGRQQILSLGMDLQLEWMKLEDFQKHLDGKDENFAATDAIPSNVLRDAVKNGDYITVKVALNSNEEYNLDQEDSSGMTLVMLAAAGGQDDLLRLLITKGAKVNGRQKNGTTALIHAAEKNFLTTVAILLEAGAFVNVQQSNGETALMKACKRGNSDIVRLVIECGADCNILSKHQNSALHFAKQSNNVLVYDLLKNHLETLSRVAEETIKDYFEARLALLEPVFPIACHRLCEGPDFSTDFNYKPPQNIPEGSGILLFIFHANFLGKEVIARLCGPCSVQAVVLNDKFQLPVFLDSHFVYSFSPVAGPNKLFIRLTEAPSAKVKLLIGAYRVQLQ
ATP-dependent DNA helicase Q1 (Homo sapiens), sequence (P46063 whole entry, looked up): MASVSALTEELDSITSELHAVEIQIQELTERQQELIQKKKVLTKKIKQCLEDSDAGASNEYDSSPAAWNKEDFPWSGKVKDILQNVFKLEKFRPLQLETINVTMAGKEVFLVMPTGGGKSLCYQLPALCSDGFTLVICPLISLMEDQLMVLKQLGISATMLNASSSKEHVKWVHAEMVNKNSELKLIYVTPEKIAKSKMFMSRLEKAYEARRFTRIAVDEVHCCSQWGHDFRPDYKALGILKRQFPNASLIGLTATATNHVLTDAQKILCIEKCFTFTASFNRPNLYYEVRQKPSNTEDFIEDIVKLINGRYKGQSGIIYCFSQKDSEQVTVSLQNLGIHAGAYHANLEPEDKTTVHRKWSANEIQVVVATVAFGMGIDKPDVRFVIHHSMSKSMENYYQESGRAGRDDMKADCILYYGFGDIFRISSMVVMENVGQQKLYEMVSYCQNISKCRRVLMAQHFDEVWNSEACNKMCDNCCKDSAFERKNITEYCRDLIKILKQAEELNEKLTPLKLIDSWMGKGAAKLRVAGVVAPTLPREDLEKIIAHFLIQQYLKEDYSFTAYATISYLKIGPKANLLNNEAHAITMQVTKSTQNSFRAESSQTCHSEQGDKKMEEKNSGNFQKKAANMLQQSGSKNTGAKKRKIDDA

In the case of `C=CCN1CCc2cccc3c2C1Cc1ccc(O)c(O)c1-3` (configuration not stated), the Potency result in [1], in [3], in assay [11] and in assay [14] was “inactive” in each case. In addition, the outcome in assay [2], in [12], in assay [13], in assay [16], in assay [17] and in assay [19] was inactive. Also, the compound was classed as inactive in assay [20]. For the same compound, the Potency in [4] is 2820 nM (active); in assay [5], 2000 nM (active); in assay [6] it was 2820 nM (active); in [7] it was 2000 nM (active); in assay [8], 2820 nM (active); in assay [9], 2510 nM (active). Moreover, the Potency was 2000 nM (active) in assay [10], 6310 nM (active) in [15] and 39800 nM (active) in assay [21]. The activation in [18] is -2.75%.
As to `C[C@@H]1C[C@@H](O)[C@@]2(O)[C@]13CC(=O)OC[C@]2(C)[C@@](C)(O)C(=O)C3`, the outcome in assay [22] was inactive.
